The record followed here is PubChem BioAssay.

The source made the active and inactive calls. Unless noted, no rule for the calls is given here.

The nature of assay [1]: HepG2 liver cancer cell viability effects, profiling panel, resazurin fluorescence, 24 h, PK04 Diversity Set (AID 1172). To be noted: higher = more signal. In general terms: Resazurin is reduced to fluorescent resorufin, in cell work by metabolically active cells.
Assay [2] is described as follows: basal S. cerevisiae growth modulation, no modifier, primary screen, OD600, strain BY4716, 24 h, basal condition (AID 1173). The note with it: OD600, 24 h, higher = more signal, called active from +8 up or from −8 down.
A short description of assay [3]: MM1S myeloma cell viability, profiling panel, resazurin fluorescence, basal, 24 h, PK04 Diversity Set (AID 1174).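 Also: MM1S multiple myeloma cell line.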 The note with it: higher = more signal, called active from +8 up or from −8 down.
The target of assay [4] is Dihydroorotate dehydrogenase (quinone), mitochondrial (Plasmodium falciparum (isolate 3D7)) (UniProt Q08210). The assay can be described thus: PfDHODH enzyme inhibitors, primary screen, biochemical, C-terminal His tag, absorbance 600 nm (AID 1175).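 Also: recombinant parasite enzyme with a five histidine tag at its C terminus.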 To be noted: DCIP absorbance 600 nm, higher = more signal, called active from +8 up or from −8 down.
Sequence of Dihydroorotate dehydrogenase (quinone), mitochondrial (Plasmodium falciparum (isolate 3D7)) (Q08210 whole entry, looked up): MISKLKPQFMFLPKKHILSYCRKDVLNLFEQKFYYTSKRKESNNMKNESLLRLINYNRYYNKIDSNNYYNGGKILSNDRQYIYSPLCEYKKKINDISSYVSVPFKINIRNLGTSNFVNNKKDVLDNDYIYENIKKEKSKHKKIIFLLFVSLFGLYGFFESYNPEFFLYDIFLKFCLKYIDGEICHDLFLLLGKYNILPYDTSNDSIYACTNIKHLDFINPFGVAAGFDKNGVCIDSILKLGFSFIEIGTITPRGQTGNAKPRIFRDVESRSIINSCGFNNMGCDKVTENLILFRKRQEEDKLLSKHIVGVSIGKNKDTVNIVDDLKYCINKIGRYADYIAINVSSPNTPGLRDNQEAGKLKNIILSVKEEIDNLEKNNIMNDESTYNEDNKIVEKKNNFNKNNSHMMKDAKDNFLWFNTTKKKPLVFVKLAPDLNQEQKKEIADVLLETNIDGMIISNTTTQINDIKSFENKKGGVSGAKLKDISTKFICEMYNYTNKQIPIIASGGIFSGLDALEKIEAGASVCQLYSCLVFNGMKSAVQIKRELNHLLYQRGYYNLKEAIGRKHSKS
The nature of assay [5]: P. aeruginosa biofilm formation inhibitors, primary screen, strain PAO1, LB-PBS medium, absorbance 600 nm (AID 1176). The note with it: P. aeruginosa PAO1 growth/biofilm, A600, 12 h; higher = more signal.
Assay [6] is described as follows: S. cerevisiae RM11-1a growth modifiers, primary screen, strain RM11-1a, OD600, basal, 24 h (AID 1177).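 Also: cultures grown under basal conditions with no added stressor.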 The note with it: OD600, 24 h, higher = more signal, called active from +8 up or from −8 down.
A short description of assay [7]: E. coli acrAB mutant growth effects, primary screen, E. coli filamentation inducers, strain DRC39, OD650, 24 h (AID 1178).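 Also: growth measured as culture turbidity by optical density at 650 nm.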 The note with it: higher = more signal, called active from +8 up or from −8 down.
A short description of assay [8]: E. coli acrAB mutant growth effects, primary screen, E. coli filamentation inducers, strain DRC39, OD650, 48 h (AID 1179).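 Also: screen aims at cell division blockers that make cells filament.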 The note with it: E. coli DRC39 delta-acrAB growth, higher = more signal, called active from +8 up or from −8 down.
A short description of assay [9]: RPMI8226 myeloma cell viability, profiling panel, resazurin fluorescence, basal, 24 h, PK04 Diversity Set (AID 1180).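 Also: RPMI8826 multiple myeloma cell line at 5000 cells per well.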 The note with it: higher = more signal.
For assay [10], the target named is E3 ubiquitin-protein ligase XIAP (Homo sapiens) (UniProt P98170). The assay can be described thus: XIAP binders, primary screen, biophysical, small-molecule microarray, fluorescence 635 nm (AID 1181).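 Also: score merges 667 nm emission and signal to noise over triplicate slides.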 To be noted: small-molecule microarray binding, higher = more signal.
Sequence of E3 ubiquitin-protein ligase XIAP (Homo sapiens) (P98170 whole entry, looked up): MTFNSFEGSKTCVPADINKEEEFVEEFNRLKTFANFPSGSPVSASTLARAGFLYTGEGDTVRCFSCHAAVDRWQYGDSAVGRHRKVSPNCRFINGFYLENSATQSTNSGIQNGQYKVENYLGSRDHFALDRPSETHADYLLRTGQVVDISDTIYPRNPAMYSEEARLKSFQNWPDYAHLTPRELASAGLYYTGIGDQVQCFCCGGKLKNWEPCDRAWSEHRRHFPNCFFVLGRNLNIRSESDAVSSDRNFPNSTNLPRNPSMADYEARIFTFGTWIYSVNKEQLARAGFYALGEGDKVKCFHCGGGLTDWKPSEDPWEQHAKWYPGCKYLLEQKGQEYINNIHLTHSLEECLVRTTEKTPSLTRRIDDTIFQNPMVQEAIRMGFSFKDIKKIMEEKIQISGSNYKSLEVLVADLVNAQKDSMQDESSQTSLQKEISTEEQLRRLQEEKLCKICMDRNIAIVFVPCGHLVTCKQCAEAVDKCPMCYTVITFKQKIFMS
Assay [11] has as its system XIP peptide (Xip251-270) binding. The assay can be described thus: small-molecule binders of XIP peptide, primary screen, biochemical, small-molecule microarray, fluorescence 635/667 nm, 0.1 µg/mL protein (AID 1182). The note with it: fluorescent protein binding, 635 nm, higher = more signal, called active from +8 up or from −8 down.
Assay [12] deals with XIP peptide (Xip251-270). Kind of assay: small-molecule binders of XIP peptide, primary screen, biochemical, small-molecule microarray, fluorescence 635/667 nm, 0.5 µg/mL protein (AID 1183). To be noted: small-molecule microarray binding, fluorescence 635 nm; higher = more signal.
Assay [13] in a line: Plasmodium falciparum growth inhibition, primary screen, strain 3D7, DAPI fluorescence, 100 nL (AID 1184).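 Also: parasites grown inside human red blood cells in medium with human serum.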 To be noted: P. falciparum 3D7 growth, 3 d, higher = more signal.
The target in assay [14] is Homeobox protein Hox-A13 (Mus musculus) (UniProt Q62424). The assay can be described thus: inhibitors of HoxA13-DNA binding, primary screen, biochemical, fluorescence polarization, labeled oligonucleotide (AID 1185). The note with it: 15 min, higher = more signal, called active from +8 up or from −8 down. For orientation: In fluorescence polarisation assays a small probe gives low polarisation when free and higher when bound to something large.
Sequence of Homeobox protein Hox-A13 (Mus musculus) (Q62424 whole entry, looked up): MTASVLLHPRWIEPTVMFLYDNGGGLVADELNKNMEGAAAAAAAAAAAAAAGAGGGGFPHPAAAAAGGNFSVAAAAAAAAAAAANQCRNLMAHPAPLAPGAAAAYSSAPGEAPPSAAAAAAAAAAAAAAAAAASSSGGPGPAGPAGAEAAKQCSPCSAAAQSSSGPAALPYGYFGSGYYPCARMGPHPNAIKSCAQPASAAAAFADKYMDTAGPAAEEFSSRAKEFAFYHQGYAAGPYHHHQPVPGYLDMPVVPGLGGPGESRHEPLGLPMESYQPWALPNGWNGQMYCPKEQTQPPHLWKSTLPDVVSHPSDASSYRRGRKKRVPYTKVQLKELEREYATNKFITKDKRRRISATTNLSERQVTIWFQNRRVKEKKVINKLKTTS

Assay [15] is described as follows: inhibitors of hydroxyurea-induced Chk1 phosphorylation, primary screen, imaging, HeLa, phospho-Chk1 antibody, percent positive cells (AID 1186). The note with it: hydroxyurea-induced phospho-Chk1 immunofluorescence imaging, higher = more signal.
Assay [16] can be described thus: inhibitors of hydroxyurea-induced Chk1 phosphorylation, primary screen, imaging, HeLa, phospho-Chk1 nuclear intensity (AID 1187). To be noted: hydroxyurea-induced phospho-Chk1 immunofluorescence imaging, higher = more signal.

With `CC(C)C[C@@H]1NC(=O)[C@H]2C[C@@H](C(=O)NCCCCCCNC(=O)CS)[C@@H](c3ccc(O)cc3)N2C1=O`, the z-score was 0.102 in assay [1]; 0.153 (inactive) in assay [2]; 0.0815 (inactive) in [3]; 0.932 (inactive) in assay [5]; 0.088 (inactive) in assay [6]; 0.236 (inactive) in [7]. Further, the z-score in assay [8] is -0.0073 (inactive); in [9], -0.596; in [13] it was 0.214; in assay [14] it was -3.29 (inactive); in [15], 1.15 (inactive); in [16] it was 0.716 (inactive). Besides, the composite z-score in [4] was 0.31 (inactive); in assay [10], 0.101; in assay [11] it was 3.87 (inactive); in assay [12], 0.409.
Consider `COC(=O)C1=CC(CCCO)=CC(C2CC2)N(Cc2cccc(OC(F)(F)F)c2)C=C1C(=O)OC` (centres undefined), for which the z-score is 0.588 in [1]; -1.76 (inactive) in assay [2]; 0.348 (inactive) in [3]; 0.034 (inactive) in assay [5]; 0.0808 (inactive) in assay [6]; 1.01 (inactive) in [7]. The z-score in assay [8] was 1.1 (inactive); in assay [9], 0.693; in [13], -1.37; in assay [14], -7.83 (inactive); in [15], -0.316 (inactive); in assay [16], -0.0702 (inactive). Besides, the composite z-score in assay [4] is -6.2 (inactive); in assay [10], -0.22; in assay [11], 0.737 (inactive); in assay [12], 0.668.
Take `CC(c1ccccc1)C(O)C1C=CC2C(=O)N(c3ccccc3)C(=O)C2N1Nc1ccc(C#N)cc1` (centres undefined): the z-score in assay [1] was 0.142; in assay [2] it was -0.0091 (inactive); in [3] it was -1.24 (inactive); in [5], 0.695 (inactive); in [6] it was -0.977 (inactive); in [7] it was 1.07 (inactive). The z-score in assay [8] is 1.83 (inactive); in [9] it was -0.008; in assay [13] it was 0.526; in assay [14] it was -1.21 (inactive); in assay [15] it was -0.325 (inactive); in [16], 0.313 (inactive). Further, the composite z-score in [4] was -0.0432 (inactive); in assay [10], 0.332; in [11], 0.235 (inactive); in [12] it was 0.784.
`CCCC=C(CCC)[C@@H](NC(=O)c1ccccc1)c1ccc(C(=O)OC)cc1`: the z-score in [1] was 0.295; in assay [2], -0.366 (inactive); in assay [3], 0.286 (inactive); in assay [5] it was 2.23 (inactive); in assay [6], -0.363 (inactive); in assay [7], -0.634 (inactive). In addition, the z-score is -0.078 (inactive) in assay [8]; -0.0265 in assay [9]; -0.891 in assay [13]; -0.72 (inactive) in assay [14]; 0.473 (inactive) in [15]; 0.204 (inactive) in assay [16]. In addition, the composite z-score in [4] is -5.83 (inactive); in [10], 0.209; in [11], -0.0026 (inactive); in [12], 0.222.
For `CC(C)CNC(=O)[C@@]1(C)c2ccccc2C(=O)N(Cc2cc(F)cc(C(F)(F)F)c2)[C@H]1c1ccc(CO)cc1`, the z-score in [1] is -0.201; in assay [2], -0.3 (inactive); in assay [3], 0.919 (inactive); in assay [5] it was 1.22 (inactive); in assay [6], -0.167 (inactive); in assay [7] it was 0.167 (inactive). Further, the z-score in [8] is 0.137 (inactive); in assay [9] it was 0.489; in [13], -0.586; in assay [14], -3.51 (inactive); in assay [15], -0.143 (inactive); in assay [16], 0.0394 (inactive). Besides, the composite z-score was -0.0555 (inactive) in assay [4], -0.208 in assay [10], 2.74 (inactive) in assay [11] and 0.467 in [12].
For the molecule `CCCCC(=C=CC[C@@H](O)c1cccc(OCCO)c1)C[C@@H](O)COCc1ccccc1`, the z-score in assay [1] was 0.161; in assay [2] it was -2.28 (inactive); in assay [3], -0.164 (inactive); in [5] it was 0.212 (inactive); in [6], -2.76 (inactive); in [7], 0.812 (inactive). Moreover, the z-score in assay [8] was 0.577 (inactive); in [9] it was 0.528; in assay [13] it was -1.1; in [14], -4.82 (inactive); in assay [15], -0.255 (inactive); in assay [16] it was 0.827 (inactive). Also, the composite z-score in assay [4] was -2.23 (inactive); in [10] it was -0.0561; in [11], -0.0344 (inactive); in assay [12], 0.713.
For `CC(C)C[C@H]1NC(=O)[C@H](Cc2ccccc2)NC(=O)[C@@]23C(=O)N[C@@H](Cc4ccccc4)C2[C@H](C)[C@@]2(C)O[C@H]2C3/C=C/C/C=C\CNC1=O` (some centres undefined), the z-score in [1] is -0.59; in [2] it was -0.396 (inactive); in [3], -0.263 (inactive); in assay [5] it was 0.519 (inactive); in assay [6] it was -0.711 (inactive); in assay [7], -0.437 (inactive). Besides, the z-score in assay [8] is -0.231 (inactive); in assay [9], -0.0041; in assay [13], -0.799; in [14] it was -7.8 (inactive); in assay [15], -0.157 (inactive); in assay [16] it was 0.005 (inactive). Further, the composite z-score in assay [4] is -0.228 (inactive); in assay [10], -0.17; in assay [11], 0.252 (inactive); in assay [12], 0.718.
Take `C=CC[C@@]1(C(=O)O)N=C(c2ccc(OCCCO)cc2)O[C@@H]1c1ccccc1CN=[N+]=[N-]`: the z-score in [1] is 0.793; in [2], -2.58 (inactive); in assay [3], 0.747 (inactive); in [5], -0.043 (inactive); in [6] it was -0.534 (inactive); in assay [7] it was 0.8 (inactive). The z-score in assay [8] is 0.302 (inactive); in assay [9], 1.1; in assay [13] it was -1.34; in [14], -6.29 (inactive); in assay [15] it was -0.222 (inactive); in assay [16] it was -0.0145 (inactive). The composite z-score is -0.0013 (inactive) in assay [4], 0.565 in [10], -0.207 (inactive) in assay [11] and 0.563 in assay [12].
`C=CCC(OC(C)=O)[C@@H]1[C@@H](N(Cc2cc3ccccc3o2)C(=O)c2cccc3ccccc23)c2cc(OCCCO)ccc2N1C(=O)c1ccc2ccccc2c1` (some centres undefined): the z-score was -1.18 in assay [1]; -0.469 (inactive) in assay [2]; -0.581 (inactive) in assay [3]; -0.227 (inactive) in [5]; -0.389 (inactive) in [6]; -0.423 (inactive) in [7]. In addition, the z-score is -0.797 (inactive) in assay [8]; -0.855 in [9]; -2.65 in assay [13]; -1.34 (inactive) in assay [14]; -0.328 (inactive) in assay [15]; -0.0311 (inactive) in [16]. Besides, the composite z-score in assay [4] is 0.0769 (inactive); in assay [10], -0.146; in [11], 0.0745 (inactive); in [12], -0.611.
